The text below walks through data of PubChem BioAssay (NCI).

This is part of a sample that, as a whole, favours compounds with a hit. Of some 83,000 tested, about 20% had one in any assay.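 How to read the values: 0–100, growth inhibition (40 = 60% inhibited); 0, no net growth; -100 to 0, cell death (-40 = 40% of starting cells died; -100 = all dead).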 Active and inactive are the calls of the source. Rule for the calls: active = growth percent below 10; inactive = the rest.

The assay concerns HL-60(TB) leukemia. As to the kind of experiment: NCI-60 one-dose screen, 48 h (100 = growth as untreated, 0 = no growth, -100 = all killed). To be noted: 10 µM unless noted.
As to `CCCCc1n(Cc2ccc3ccccc3c2)cc[n+]1Cc1ccc2ccccc2c1`, the growth was -52.6% (active).
The figure for `N=C1c2nc3n(c2C(=O)c2nc4n(c21)CCCCC4)CCCCC3` is 103% (inactive); for `CCOC(=O)Nc1ccc(C(=O)/C=C/c2ccccc2)cc1` it is 45.4% (inactive); for `N=C1/C(=C2\NC3C=CC=CC3S2)C(c2ccc(Cl)cc2)C2C(=O)N(c3ccccc3)C(=S)N12` (stereo not given) it is 100% (inactive).
Take `COc1ccc(-c2cc(=O)c3c(OC)c4ccoc4c(/C=C/C=O)c3o2)cc1`: the growth is -3.36% (active).
As for `CC1=C[C@@H]2c3c(c(O)c(O)c4oc5cc(O)cc(O)c5c(=O)c34)[C@@H](c3cc(O)c(O)c4oc5cc(O)cc(O)c5c(=O)c34)[C@@H]2C(C)(C)C1`, the figure is -3.85% (active); as for `CCCCCCCCCCCCCCCCCC(=O)OCCCCCCCCCCCCC`, 112% (inactive).
As to `Cc1ccc(C(=O)C2C(=O)C3CCC2C3)cc1` (stereo not given), the growth was 98.3% (inactive).
As to `CCCCCCNC(=O)Oc1ccc(/C(=C(\C)c2ccc(Cl)cc2)c2ccc(OCCCN(C)C)cc2)cc1`, the growth is 62.9% (inactive).
With `COC(=O)CNC(=O)c1ccc(NC(=O)c2[nH]c(C)c(Cl)c2Cl)c(O[C@H]2CCNC2)c1`, the growth is 95.7% (inactive).
Consider `Cc1ccc(O)c(N)c1`, for which the growth was 115% (inactive).
`CN(C(=O)NCc1cccc(F)c1Cl)[C@H](COC(=O)Nc1cc2ccccc2cn1)CC(O)CO` (stereo not given in full): the growth is 90.5% (inactive).
The figure for `C[n+]1c(-c2ccccc2)c2cc(N)ccc2c2ccccc21` is 59.4% (inactive).
Consider `CN1C(=O)/C(=C/c2ccc(C(=O)Nc3ncc(Cc4cccc(Cl)c4)s3)cc2)SC1=S`, for which the growth was 88.2% (inactive).
With `O=c1[nH]c(SCc2ccccc2)nc2nc(Nc3ccc(NC(=S)Nc4ccccc4)cc3)nc(-c3ccc(O)cc3O)c12`, the growth is 117% (inactive).
As for `COC(/C=C/c1ccc([N+](=O)[O-])cc1)OC`, the growth was 42% (inactive).
As to `CC(C)CC(NC(=O)C(CCCN=C(N)N)NC(=O)OCc1ccccc1)C(=O)NC(CNC(=O)/C=C/c1ccccc1)C(C)C` (stereo not given), the growth was 102% (inactive).
The figure for `Cc1nc2scc(-c3ccc(Cl)cc3)n2c(=O)c1CCN1CCOCC1` is 99.6% (inactive); for `COc1ccc(SC2c3ccc(O)cc3Oc3nc(N)c(C#N)c(N)c32)cc1` (stereo not given) it is 46.9% (inactive).
On to `O=C1/C(=C/c2ccc(-c3ccccc3C(F)(F)F)o2)SC(=S)N1CCc1ccc(O)cc1`, for which the growth was 20.8% (inactive).
Regarding `CN(CCCCCCCCNc1ccnc2ccccc12)Cc1ccc(-c2ccc(-c3ccc(C#N)cc3)s2)cc1`, the growth is -58.4% (active).
The figure for `C=C1C(=O)O[C@H]2[C@H]1CC/C(Cn1cc(CNC(=O)Cc3cn(C(=O)c4ccc(Cl)cc4)c4ccc(OC)cc34)nn1)=C\CC[C@@]1(C)O[C@@H]21` is -53.4% (active); for `Cc1c(Cl)c(C)c(Cc2c(C)c(Cl)c(C)c(Cl)c2O)c(O)c1Cl` it is 10.3% (inactive); for `COc1ccc2c(O)c(/C=C3\N=Nc4ncccc43)oc2c1C[C@@H]1CCNC[C@H]1F` it is -23.3% (active).
On to `C=CCn1c(CN2CCN(c3cc4c(cc3F)c(=O)c(C(=O)O)cn4C3CC3)CC2)n[nH]c1=S`, for which the growth is 90.1% (inactive).
For the compound `O=C(NCCCN1CCN(CCCNC(=O)C2CCCCC2)CC1)C1CCCCC1`, the growth is 98.9% (inactive).
With `O=[N+]([O-])c1ccccc1NC1c2ccccc2Oc2ccccc21`, the growth was -14.4% (active).
For `Cc1ccc(/C=C/C(=N/N=C(N)N)c2ccccc2)cc1`, the growth is 7.52% (active).
On to `O=C1c2ccccc2-c2c1c1c(NCCCO)nc3ccccc3c1n2Cc1ccccc1`, for which the growth was 48.9% (inactive).
Regarding `COc1cccc(N2CCN(c3cccc(C)n3)CC2)c1`, the growth was 100% (inactive).
The figure for `COc1cc(-c2ccc3cc(OC)c(OC)c(OC)c3c2)cc(OC)c1OC` is 67.4% (inactive); for `CCOC(=O)Nc1ccc2c3c(cccc13)-c1ccccc1-2` it is 6.94% (active).
On to `O=C(Cn1nnc([N+](=O)[O-])n1)c1ccccc1`, for which the growth is 38% (inactive).
For `N#CCCCCCCCCCCC#N`, the growth was 98.7% (inactive).
Take `N#CC(=C1C=CC(=NO)C=C1)c1ccccc1`: the growth was 4.88% (active).
Take `COc1ccc(-c2cc(-c3ccc(OC)c(OC)c3)nc(SCCCCCC(=O)NO)n2)cc1`: the growth was -9.93% (active).
On to `CCCCC1COc2cccc3c2N1C=C/C3=C\C(=O)N(C)c1cccc(Cl)c1` (stereo not given), for which the growth was 98.7% (inactive).
As to `CC(=O)N1N=C(c2ccc(Nc3nc(Nc4ccc(F)cc4)nc(Nc4ccc(Cl)cc4)n3)cc2)CC1c1ccc(Cl)cc1` (stereo not given), the growth is 166% (inactive).
Take `COc1ccc(-c2cn[nH]c2-c2cc(OC)c3c(c2)OCCO3)cc1`: the growth was -33.2% (active).
In the case of `O=C(O)c1cccc([N+](=O)[O-])c1`, the growth was 107% (inactive).
